Data: PubChem BioAssay (NCI)
The panel holds about 83,000 compounds, 20% with a hit somewhere; the sample as a whole holds those more often.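 Method: cells in 96-well plates; compound added at one concentration; 48 h incubation; percent growth measured; values under 10 scored active.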 Unmarked numbers belong to inactive results. Activity calls are given as the source filed them.

test system: TK-10 renal; test: NCI-60 one-dose screen, 48 h (100 = growth as untreated, 0 = no growth, -100 = all killed); settings: 10 µM unless noted
Method: Growth inhibition of the TK-10 human tumor cell line is measured as a screen for anti-cancer activity. Cells are grown in 96 well plates and exposed to the test compound for 48 hours. Compounds are tested at a single concentration, which is 10^-5 M for most compounds. The reported endpoint is percent growth (GI% or GIPRCNT), where numbers from 0 - 100% represent growth inhibition, and numbers from -100% - 0 represent cell death. For example, a value of 40 represents 60% growth inhibition. A value of 0 means no net growth occurred over the course of the experiment. A value of -40 indicates 40% of cells at the beginning of the experiment died by the end of the experiment. A value of -100 means all cells are dead at the end of the experiment.
NCI-60 Human Tumor Cell Lines Screen was performed using the standard one-dose NCI protocol, which is described in more detail at https://dtp.cancer.gov/discovery_development/nci-60/default.htm.
Compounds with GIPRCNT values below 10 were considered active. Activity score was based on GIPRCNT using the following formula: […]
Score is 0 for GIPRCNT values of 100 or above, 50 for GIPRCNT values of 0, and 100 for GIPRCNT values of -100.

| Compound | growth |
| --- | --- |
| CCCC(=O)NC(c1ccc(N(CC)CC)cc1)c1cc(C)c2cccnc2c1O (stereo not given) | 31.6% |
| N#Cc1nc(-c2ccccc2)oc1N1CC[C@@H](CO)C1 | 123% |
| CC(=O)Oc1ccccc1C(=O)Nc1cc(C(C)C)ccc1C | 21% |
| COc1ccc(NC(=O)c2sc3nc(-c4cnccn4)cc(-c4cccs4)c3c2N)cc1 | 105% |
| COc1cc(/C=C/C(=O)c2ccc(C)cc2)ccc1Oc1nc(NCCO)nc(N2CCOCC2)n1 | 125% |
| COc1ccc(NC2=CC(=O)C(C)=C(C)C2=O)cc1 | 156% |
| COc1cccc(N2CCN(c3ncnc4c3[nH]c3ccc(F)cc34)C[C@@H]2C)c1 | -31.6% (active) |
| COc1ccc(/C=C2\SC(=Nc3cc(C)[nH]n3)NC2=O)cc1 | 102% |
| C#Cc1nc(C2=C(C)C(=O)/C(=N/OC(C)=O)C2)cs1 | 151% |
| O=C1NC(=C(Cl)Cl)/C(=N/S(=O)(=O)N2CCCCC2CC2(C(F)(F)F)N=N2)N1 (stereo not given) | 63.4% |
| O=C(N/N=C/c1ccc(Cl)s1)c1[nH]c2ccc(Br)cc2c1-c1ccccc1 | 111% |
| COc1ccc(-c2nc3ccc(-c4nnc(SCC(=O)Nc5ccc(C(C)=O)cc5)o4)cc3[nH]2)cc1 | 116% |
| CCOC(=O)c1sc(NCC(=O)Nc2cccc([N+](=O)[O-])c2)c(C(=O)OCC)c1C | -12.2% (active) |
| COc1ccc(C(=O)/C=C/c2ccc(OCc3ccc(Cl)cc3)c(OC)c2)cc1OC | 110% |
| O=C(CSc1nc2sc3c(c2c(=O)n1-c1ccc(Cl)cc1)CCCC3)NNC(=O)Nc1ccc(Cl)c(C(F)(F)F)c1 | 38.3% |
| CC(O)C(NC(=O)C1CCCN1C(=O)CNC(=O)C1CC(=O)NCC(=O)NC(Cc2c[nH]c3ccccc23)C(=O)NC(Cc2ccc(O)cc2)C(=O)NCC(=O)NC(CO)C(=O)NC(CCC(N)=O)C(=O)NC(Cc2c[nH]c3ccccc23)C(=O)N1)C(=O)NCC(=O)NC(CCC(N)=O)C(=O)NC(CCCNC(=N)N)C(=O)NC(CC(=O)O)C(=O)O (stereo not given) | 116% |
| O=C(c1ccc(O)cc1)C1[C@H](c2ccc(Cl)cc2)[C@@H](c2ccccc2)NC12C(=O)Nc1ccc(Cl)cc12 (stereo not given in full) | 66.9% |
| O=C1c2c(c3c4cc(Br)ccc4[nH]c3c3ccc4ccccc4c23)C(=O)N1CCO | 160% |
| NS(=O)(=O)c1cccc(Nc2nc(SCC(=O)c3ccc(Cl)cc3)nc3ccccc23)c1 | 123% |
| CN1C(=O)N(c2ccccc2)C2N=C(N/N=C/c3ccccc3)SC21 (stereo not given) | 61.7% |

| Compound | growth |
| --- | --- |
| CS(=O)(=O)Nc1ccc(-c2nn(-c3ccc(S(C)(=O)=O)cc3)cc2/C=C/C(=O)c2ccc(NC(=O)CO[N+](=O)[O-])cc2)cc1 | 112% |
| Fc1ccc(-c2cc3nc(C(Cl)Cl)nc(-c4ccc(Cl)cc4)n3n2)cc1 | 17.3% |
| N#Cc1nc(-c2ccccc2)oc1N1CCC(CO)C1 (stereo not given) | 104% |
| CCCC(=O)NC(c1cccnc1)c1cc(C)c2cccnc2c1O (stereo not given) | 45.5% |
| Nc1nc(N)c2c(n1)NC(c1ccc(F)cc1)CC(c1ccc(Nc3nc(NCCO)nc(Nc4ccc(Cl)cc4)n3)cc1)=N2 (stereo not given) | 111% |
| COC1CCN(Cc2ccc3c(NNC(=O)c4cnccn4)nc4cc(F)ccc4n23)C1 (stereo not given) | 40.8% |
| CCOC(=O)c1c(Nc2ccccc2)nn2c(N)c(C#N)c(-c3ccc(F)cc3)nc12 | 109% |
| COc1ccc([C@@H]2c3[nH]c4ccccc4c3CC3C(=O)N(C4CCN(Cc5c(F)cccc5F)CC4)CC(=O)N32)c(OC)c1 (stereo not given in full) | 63.5% [5.26 µM] |
| COc1ccc2[nH]cc(-c3cc(N)n4nc(-c5c[nH]c6ccc(OC)cc56)cc4n3)c2c1 | 16.5% |
| CC1=C(C)C(=O)C(Nc2cccc(C(F)(F)F)c2)=C(Cl)C1=O | 184% |
| Cn1ccnc1C(=O)/C=C/c1ccc(NC(=O)Nc2ccc(F)cc2)cc1 | 106% |
| Cc1[nH]nc2ncc(C#Cc3cncc(C(=O)Nc4ccc(CN5CCN(C)CC5)c(C(F)(F)F)c4)c3)cc12 | 27.8% |
| CS(=O)(=O)c1ccc(-n2cc(/C=C/C(=O)c3ccc(NC(=O)CO[N+](=O)[O-])cc3)c(-c3ccc(Cl)cc3)n2)cc1 | 111% |
| CN1CCc2c(sc3ncnc(N/N=C/c4ccc(Cl)c(Cl)c4)c23)C1 | 137% |
| Cc1cc2nc3c4cc(Cl)ccc4n(CC(=S)NCCN(C)C)c3nc2cc1C | 55.6% |
| CCN(CC)c1ccc(C=O)c(OCc2cn(CC(=O)Nc3ccc(Cl)cc3)nn2)c1 | 83.8% |
| COc1ccc(/C=N/NC(=O)c2[nH]c3ccc(Br)cc3c2-c2ccccc2)o1 | 94.5% |
| CN(C)c1ccc(-c2c(NC(C)(C)C)nc3c(OCCc4ccccc4)cccn23)cc1 | 52.1% |
| Fc1ccc(-c2cc3nc(C(Cl)Cl)nc(-c4ccccc4)n3n2)cc1 | -23.9% (active) |
| O=C(N/N=C/c1ccc([N+](=O)[O-])s1)c1[nH]c2ccc(Br)cc2c1-c1ccccc1 | 83.3% |
